The record followed here is PubChem BioAssay AID641 (Vanderbilt High Throughput Screening Facility, 2007).

The whole screen tested about 58,000 compounds, of which about 3,400 (5.9%) were called active. The full list was thinned out, with actives kept by preference. Values without a mark were called inactive.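 How the source made its calls: active means luminescence count or its row- and column-corrected plate score outside the 99.7% band of the plate's sample wells, on either side; inactive means the rest.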

The target in this assay is D(1A) dopamine receptor (Homo sapiens) (UniProt P21728). Kind of assay: D1 CRE-luciferase signal change, two-sided – cell-based, HEK293 D1, dopamine EC30, D1 allosteric modulator project, primary screen (AID 641). As to conditions: dopamine EC30 potentiation, at 10 µM, actives deviate in either direction.
Sequence of D(1A) dopamine receptor (Homo sapiens) (P21728 whole entry, looked up): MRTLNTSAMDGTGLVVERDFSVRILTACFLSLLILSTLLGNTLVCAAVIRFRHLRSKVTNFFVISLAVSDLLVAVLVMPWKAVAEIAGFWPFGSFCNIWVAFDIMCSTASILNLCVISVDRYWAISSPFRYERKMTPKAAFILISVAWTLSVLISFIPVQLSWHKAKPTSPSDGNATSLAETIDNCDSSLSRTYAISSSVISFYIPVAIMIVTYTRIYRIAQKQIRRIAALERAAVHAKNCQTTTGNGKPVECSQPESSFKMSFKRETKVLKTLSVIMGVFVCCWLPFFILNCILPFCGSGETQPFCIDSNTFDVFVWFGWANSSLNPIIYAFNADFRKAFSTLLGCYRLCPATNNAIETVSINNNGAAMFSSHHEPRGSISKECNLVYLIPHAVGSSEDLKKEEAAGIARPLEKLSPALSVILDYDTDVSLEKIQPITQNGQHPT
Regarding `O=C(c1ccco1)N1CCN(C(=O)C2CC(c3ccc(F)cc3)=NO2)CC1` (stereo not drawn), the B-score is -0.404.

Take `COCCNC(=O)c1snc2ccc(Cl)cc12`: the B-score was 0.741.

As to `CCOC(=O)c1c(NC(=O)CSc2nnc(Cc3csc(N)n3)n2C)sc(C)c1C`, the B-score is 4.94 (active).

On to `Cc1nonc1NC(=O)c1ccccc1Br`, for which the B-score is -0.0424.

`c1ccc(-c2nnc3n2NC(c2ccc4c(c2)OCO4)S3)cc1` (stereo not drawn): the B-score was 7.49 (active).

As for `CN(C)c1cc(N)c2ccccc2n1` (tested in a mixture with another compound), the B-score was -2.66.

On to `Cc1nc(Nc2ccc3c(c2)OCCO3)c2nnn(Cc3ccccc3Cl)c2n1`, for which the B-score was -2.58.

Consider `CCOC(=O)c1cnc(-n2nc(C)cc2C)nc1Nc1cccc(C(C)=O)c1`, for which the B-score is 0.96.

Turning to `Cc1cccc(OCc2nnc(SCC(=O)N3CCN(C(=O)c4ccco4)CC3)n2C)c1C`, the B-score is -0.00929.

On to `O=C(C1CCN(S(=O)(=O)c2cccs2)CC1)N1CCCCCC1`, for which the B-score was -0.0225.

For the compound `CCN1CCN(C(=O)c2ccccc2N(C)S(=O)(=O)c2ccc(C)cc2)CC1`, the B-score was 0.228.

Turning to `Nc1nnc(C2CCCC2)s1`, the B-score was -1.25.

In the case of `Cc1cccc(NC(=O)C2CCN(S(=O)(=O)c3cccc4cccnc34)CC2)c1`, the B-score was -1.64.

Turning to `CC1(C)Cc2ccccc2-c2nc(CN3CCOCC3)[nH]c(=O)c21`, the B-score was 11.8 (active).

Take `COc1ccc(-n2nnc3c(=O)n(CC(=O)N4CCC(Cc5ccccc5)CC4)cnc32)cc1`: the B-score is -0.0249.

As to `COC(=O)c1ccc(NC(=O)CSc2nnc(Cc3cccn3C)n2-c2ccc(F)cc2)cc1`, the B-score is -0.00937.

Turning to `Cc1nc2ccccc2c2oc(C(=O)NCC3CCCO3)cc12` (stereo not drawn), the B-score is 1.81.

Turning to `Cc1ccc(-n2nc3c(c2NC(=O)CCC2CCCCC2)CS(=O)C3)cc1` (stereo not drawn), the B-score is -0.56.

Take `COc1ccc(-c2nnn(CC(=O)N(CCO)C(C(=O)NC3CCCC3)c3ccc(F)cc3)n2)cc1` (stereo not drawn): the B-score was -0.256.

As to `COc1ccc(OC)c(S(=O)(=O)Nc2ccccc2F)c1`, the B-score is 0.662.

In the case of `CCc1nc(C)cn1S(=O)(=O)c1cc(OC)c(C)cc1C`, the B-score is -0.851.

`O=C(Cn1cnc2c(nnn2Cc2ccc(F)cc2)c1=O)NCc1ccc2c(c1)OCO2`: the B-score was -1.24.

Turning to `COc1ccc(-n2c(Cc3cccn3C)nnc2SCC(=O)Nc2cc(C)cc(C)c2)cc1`, the B-score is 11.4 (active).

Consider `COc1ccc(CNC(=O)c2cc3c(=O)n4ccccc4nc3n(CC3CCCO3)c2=N)cc1` (stereo not drawn), for which the B-score was -0.73.

As to `COc1ccc(C2N=C(N)N=C(N)N2c2ccccc2)cc1OC` (stereo not drawn), the B-score is -3.55 (active).

In the case of `CCOC(=O)N1CCC(NC(=O)c2cnn3ccccc23)CC1`, the B-score was 0.314.

For `CC1(C)CC(=O)c2cc(OCC(=O)NCC3CCCO3)ccc2O1` (stereo not drawn), the B-score is -0.0202.

Take `Cc1cc(NC(=O)Nc2ccccc2)n(-c2ccccc2)n1`: the B-score was -0.331.

For the compound `COc1ccc(C(=O)c2oc3ccc(Br)cc3c2NC(C)=O)cc1`, the B-score was -0.206.

Take `COc1cccc2c(=O)n(CC(=O)N3CCCCCC3)ccc12`: the B-score is 0.116.

For `CC(C)OC(=O)CN1C(=O)c2ccccc2C1=O`, the B-score was 0.49.

`c1nnc2c3c4c(sc3ncn12)CCC4`: the B-score was 0.277.

`Cn1c(SCC(=O)N2CCOCC2)nnc1-c1ccc(NC(=O)c2ccccc2F)cc1`: the B-score was -0.459.

Take `CCOc1ccc(C(=O)Nc2cc(OC)ccc2OC)cc1`: the B-score was 0.0877.

With `O=C1CC(N2CCN(C(c3ccccc3)c3ccccc3)CC2)C(=O)N1` (stereo not drawn), the B-score was -0.246.

In the case of `Cc1cc(/C=N/n2cnnc2)c(C)n1-c1ccc2ncccc2c1`, the B-score is -0.264.

Turning to `COc1ncnc2c1N=C1CC(C)(C)CC(N)=C1S2`, the B-score is 3.41 (active).

In the case of `CN(C)/C=C1/C(=O)Nc2ccccc21`, the B-score was 0.196.

For the compound `COc1cc2[nH]c(=S)n(Cc3ccc(C)o3)c(=O)c2cc1OC`, the B-score was 2.05.

With `O=S(=O)(c1cccs1)N1CCc2ccccc2C1`, the B-score is 7.95 (active).

Take `CCn1ncc(C2=NOC(C(=O)N3CCN(c4ccccc4)CC3)C2)c1C` (stereo not drawn): the B-score was -0.447.

Consider `CN1C(=O)CC(N2CCN(c3ccccn3)CC2)C1=O` (stereo not drawn), for which the B-score was -0.0528.

Consider `CCOc1ccc(-c2nnn(CC(=O)N3CCN(c4ccc(F)cc4)CC3)n2)cc1OCC`, for which the B-score was -0.401.

Turning to `COC(=O)c1sc(NC(=O)c2csc3c2CCCC3)nc1C`, the B-score was 0.102.

Consider `CCOC(=O)C1CCCN(C(=O)CN(c2ccc(OC)cc2)S(=O)(=O)c2c(C)noc2C)C1` (stereo not drawn), for which the B-score is 0.03.

For the compound `COC(=O)Cc1cc(=O)n(-c2nc3ccccc3s2)[nH]1`, the B-score was 0.0542.

As for `COc1ccc(CCNC(=O)C2CCN(c3nn4c(=O)cc(C)nc4s3)CC2)cc1OC`, the B-score is -0.543.

On to `COCCCn1c(CCC(=O)O)ccc1-c1ccc(F)cc1`, for which the B-score is 0.034.

As to `CC1Oc2ccccc2N(Cc2cccnc2)C1=O` (stereo not drawn), the B-score was 6.15 (active).

On to `Oc1c(C(c2cccs2)N2CCN(c3ccc(F)cc3)CC2)sc2ncnn12` (stereo not drawn), for which the B-score is -1.14.

Regarding `COc1ccc(N2CCN(CCNC(=O)c3nnc(Cc4c(F)cccc4Cl)o3)CC2)cc1`, the B-score is -1.8.

Regarding `Cc1cc(C)c2c(n1)nn1c(-n3ccnc3)cc(C)nc21`, the B-score was 5.98 (active).

Regarding `CCOc1cc(C(=S)N2CCOCC2)ccc1O`, the B-score was 0.0105.

As for `O=C(O)CCCC(=O)Nc1ccccc1-n1ccnc1`, the B-score is -0.0259.

Consider `O=C(c1cccc(C(=O)N2CCc3ccccc32)n1)N1CCc2ccccc21`, for which the B-score is 0.928.

Consider `O=C(CSc1nnnn1C1CCCC1)Nc1ccc2c(c1)OCCO2`, for which the B-score was -0.309.

For `OC(COc1cccc(OCC(O)CN2CCCC2)c1)CN1CCCC1` (stereo not drawn), the B-score was -0.368.

Regarding `CCCN1C(=O)C(NS(=O)(=O)c2ccc(N)cc2)(C(F)(F)F)C(C(=O)OC)=C1C` (stereo not drawn), the B-score is -0.0535.

`COc1ccc(-c2nc(-c3ccccc3)no2)c(OC)c1`: the B-score was -4.54 (active).

As to `CC(C)c1nc(-c2ccccn2)no1`, the B-score was -0.397.

As to `COc1ccccc1NC1=NC2(CCCC2)N=C(N)N1`, the B-score is -3.14 (active).

Turning to `COc1ccccc1Nc1nc(N)nc(CN(C)C2CCCCC2)n1`, the B-score was -0.094.

As for `CNC(=O)c1c(NC(=O)c2ccc(S(=O)(=O)N3CCOCC3)cc2)sc2c1CCC2`, the B-score is 0.787.

`CCC1(C)Cc2c(sc3nc4n(c(=O)c23)CCCS4)CO1` (stereo not drawn): the B-score was 2.42 (active).

For the compound `C=CCn1c(SCc2csc(C)n2)nc2scc(-c3ccc(C)o3)c2c1=O`, the B-score was -0.492.

Regarding `CCc1nnc(NC(=O)CSc2nnc(-c3ccncc3)n2Cc2ccccc2)s1`, the B-score is -0.0482.

Take `COc1ccc(C2CC(c3ccc(C)cc3)Nc3ncnn32)cc1` (stereo not drawn): the B-score is 0.317.

For `CCOc1ccc(C(=O)N(Cc2ccc(N(C)C)cc2)C2CCS(=O)(=O)C2)cc1` (stereo not drawn), the B-score is 0.116.

In the case of `O=C(c1ccc2c(c1)OCCO2)C1CCN(S(=O)(=O)c2cccc(F)c2)CC1`, the B-score is 0.0652.

Regarding `c1ccc(-c2noc(-c3cccs3)n2)nc1`, the B-score was -6.15 (active).

With `O=C(Nc1nnc(-c2ccc(Cl)cc2)o1)c1ccccc1Br`, the B-score was -0.685.

Take `CC1C(c2ccccc2)=[N+]([O-])C2(CCCC2)N1O` (stereo not drawn): the B-score was 0.0193.

In the case of `O=C(c1ccco1)N1CCN(c2cccc(Cl)c2)CC1`, the B-score is -0.482.

Take `CCOc1cc(C(=O)N2CCc3cc(OC)c(OC)cc3C2)ccc1OC(F)F`: the B-score was 15.1 (active).

As for `Cc1ccc(S(=O)(=O)c2c(N)n(C)c3nc4ccccc4nc23)cc1`, the B-score was 8.84 (active).

Turning to `CN1C(=O)c2ccc(NC(=O)c3c(F)c(F)c(F)c(F)c3F)cc2C1=O`, the B-score was 0.371.

Turning to `NC(=O)c1ccccc1NC(=O)c1ccccc1F`, the B-score was -0.754.

For `Cn1c(=NC(=O)C2CC2)sc2cc(F)cc(F)c21`, the B-score was 1.19.

As to `O=C(Nc1nc2cc3c(cc2s1)OCCO3)c1cccc(S(=O)(=O)N2CCOCC2)c1`, the B-score was -0.542.

As to `Cc1ccccc1NC(=O)c1cnn(-c2ccccc2)c1NC(=O)c1ccco1`, the B-score is -0.921.

Regarding `NS(=O)(=O)c1ccc(NS(=O)(=O)/C=C/c2ccccc2)cc1`, the B-score is 0.545.

Regarding `Nc1nc2n(n1)C(c1ccco1)CC(c1ccc(Cl)c(Cl)c1)N2` (stereo not drawn), the B-score is 0.226.

With `COc1ccc(C(=O)n2nc(-c3ccc(C)cc3)nc2N)cc1OC`, the B-score was 0.0973.

Take `Fc1ccc2[nH]c3c(N4CCSCC4)ncnc3c2c1`: the B-score was -5.42 (active).

With `OC(COc1cccc2ccccc12)CN1CCN(c2ccccn2)CC1` (stereo not drawn), the B-score was -4.42 (active).

Turning to `c1ccc(-c2cc(-c3nnc4sc(-c5ccccn5)nn34)[nH]n2)cc1`, the B-score was -0.359.

For `CC(=O)N1CCc2cc(S(=O)(=O)Nc3ccccc3N3CCN(C)CC3)ccc21`, the B-score was -0.699.

Consider `CC(=O)OC(C)C[N+](C)(C)C` (stereo not drawn), for which the B-score is 6.75 (active).

Consider `O/N=C(\c1ccc2c(c1)OCCO2)C1CCCCC1`, for which the B-score is 8.96 (active).

`CCOC(=O)c1cc2ccccc2nc1C`: the B-score is 0.135.

As to `c1ccc(CSc2nnc(-c3ccco3)c(-c3ccco3)n2)cc1`, the B-score is 0.706.

For the compound `CCNc1nc(SCCOc2ccccc2)nc(N(C)C)n1`, the B-score was 1.16.

On to `CC(=O)Nc1ccc(S(=O)(=O)N2CCSCC2)cc1`, for which the B-score was -0.0119.

Take `Cc1ccc2nc(NCCCNC(=O)c3cnccn3)c(C#N)cc2c1`: the B-score is 0.787.

For `Cc1cccc2cc(C#N)c(N3CCCC3)nc12`, the B-score was -0.4.

Take `Cn1nnnc1SCC(=O)N1CCN(Cc2ccccc2)CC1`: the B-score was 0.031.

For `Cn1cc(S(=O)(=O)N2CCC(Cc3ccccc3)CC2)c(=O)n(C)c1=O`, the B-score is 0.229.

As to `CNC(=O)CN1C(=O)c2ccccc2S1(=O)=O`, the B-score was 0.686.
